Screens deposited in PubChem by National Center for Advancing Translational Sciences (NCATS).
IMPase cell inh – cell-permeable inhibitors of inositol monophosphatase (IMPase). CHO-M1 cells, IP1 accumulation, HTRF TR-FRET ratio. inhibition (IP1 accumulation), % at 46.1 µM. 120,000 tested, under 10 active. AID 901; active means well fitted curve in the direction sought with a large enough effect in the signal ratio, not every such curve was filed as active; inconclusive means small, poorly fitted or top-dose-only effect, or a change in a side signal; inactive means no such curve, though single readings can be large or run the other way; the % refers to the signal ratio;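 further: cells stimulated with carbachol in lithium chloride buffer; plate controls were DMSO basal wells for no effect and reference inhibitor wells for full effect; higher means more IMPase inhibition seen as more IP1 and lower FRET ratio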
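Seeded CHO-M1 cells were dosed with compound at up to 46 uM, stimulated with carbachol for 30 min, then lysed in IP-One detection reagents. Higher IP1 lowers the TR-FRET signal.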
ALOX12 inhib – inhibitors of human 12-lipoxygenase (ALOX12) | purified 12-hLO, xylenol orange hydroperoxide absorbance | Potency, µM (highest dose often 57.1 µM), inactives show top-dose activity change, negative = inhibition, most hits filed as inhibitors | actives 0.12% (n = 150,000) | P18054; active means well fitted curve in the direction sought with a large enough effect; inconclusive means small, poorly fitted or top-dose-only effect, or another doubt; inactive means no such curve, though single readings can be large; an effect the other way counts as inactive or inconclusive; further: potency means the concentration at half of the fitted maximal effect; nearly all actives have a fitted effect of over 55% in size
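Purified human 12hLO (150 nM), preincubated 15 min with compound, then 40 uM arachidonic acid for 30 min, room temperature, Hepes pH 7.0 with 0.01% Triton X-100. Hydroperoxide detected by ferrous iron/xylenol orange; 573/405 nm absorbance ratio gives reaction progress.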
IMPase Li inh – IMPase inhibition in cells with lithium potentiation. CHO-M1 cells, IP1 TR-FRET (IP-One), carbachol + lithium. Potency, µM (highest dose often 59.4 µM), for inactives: top-dose activity, negative = IMPase inhibition, usual class: inhibitors. actives 0.35% (n = 210,000); active means well fitted curve in the direction sought with a large enough effect; inconclusive means small, poorly fitted or top-dose-only effect, or another doubt; inactive means no such curve, though single readings can be large; an effect the other way counts as inactive or inconclusive;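 further: IP1 builds up when IMPase is blocked and the TR-FRET signal falls; potency means the concentration at half of the fitted maximal effect; plate controls were basal vehicle for no effect and high inhibitor control for full effect; nearly all actives have a fitted effect of over 50% in size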
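Readout is a homogeneous TR-FRET IP1 immunoassay (Ex 320, Em 665 and 620), where raised cytosolic IP1 lowers signal. Cells were CHO-M1 treated 30 min at 37C with test compounds plus a little lithium; AC50 values came from Hill-equation fitting.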
PNC inhibitor – blocks assembly of the perinucleolar compartment | PC3M PTB-GFP, PNC prevalence imaging, 16 h; hits give low values | activity change (PNC), negative = inhibition, % at 10 µM | actives 3.1% (n = 140,000) | AID 2417;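 active means readout at or below -70, meaning at least 70% loss of cells showing the perinucleolar compartment, a nuclear body marking cancer cells; inconclusive means readout between -30 and a set limit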;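 further: plate controls were DMSO wells for no effect and camptothecin positive control wells for full effect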
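PC3M cells stably expressing PTB-GFP, 750–1000 cells/well, treated 16 h at 37 °C with compound (23 nl of library stock), in duplicate. After paraformaldehyde fixation and Hoechst stain, imaged at 20x; PNC prevalence scored by image analysis.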
ALDH1A1 block – ALDH1A1 (human) enzyme inhibition | P00352 | Purified ALDH1A1, NADH fluorescence, propionaldehyde substrate | Potency, µM (top dose mostly 75.3 µM), inactives show top-dose activity, negative = inhibition, hits mostly inhibitors | actives 7.3% (n = 220,000) | AID 1030;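 further: potency means the concentration at half of the fitted maximal effect; plate controls were no enzyme wells and a reference inhibitor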
Target sequence (P00352 whole entry, looked up): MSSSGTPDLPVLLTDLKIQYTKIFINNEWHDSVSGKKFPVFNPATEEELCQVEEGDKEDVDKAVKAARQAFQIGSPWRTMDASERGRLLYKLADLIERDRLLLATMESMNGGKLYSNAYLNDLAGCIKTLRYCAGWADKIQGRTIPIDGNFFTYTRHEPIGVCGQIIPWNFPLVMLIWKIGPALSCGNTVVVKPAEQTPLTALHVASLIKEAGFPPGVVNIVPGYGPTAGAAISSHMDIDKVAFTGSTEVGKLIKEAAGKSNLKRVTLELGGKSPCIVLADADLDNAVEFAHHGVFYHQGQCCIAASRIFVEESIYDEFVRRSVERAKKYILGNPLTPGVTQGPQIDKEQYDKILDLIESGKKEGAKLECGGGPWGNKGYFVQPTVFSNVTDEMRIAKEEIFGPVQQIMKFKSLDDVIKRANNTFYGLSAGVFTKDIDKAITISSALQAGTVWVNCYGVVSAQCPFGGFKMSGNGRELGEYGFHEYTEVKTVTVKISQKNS
HPGD block – inhibitors of human 15-hydroxyprostaglandin dehydrogenase (HPGD); AID 894; actives 4.3% (n = 150,000); P15428; purified HPGD, NADH fluorescence kinetic, PGE2 substrate; Potency, µM, without a hit: top-dose activity change, negative = inhibition, actives largely listed as inhibitors; further: potency means the concentration at half of the fitted maximal effect
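NADH formation kinetics: reaction with 30 uM PGE2 and 1 mM NAD+ (final), 20 nM enzyme, Tris-HCl pH 8 with Tween 20, after 15 min compound preincubation at room temperature. Fluorescence change, last versus first of five reads.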
An asterisk follows results filed as active; ? = inconclusive; . = not tested or not shown; [ ] = another dose, or the depositor's remark. Sampled rows, rich in hits. Any-hit rate of the full collection: about 11%. Unless noted, the call rests on the fitted dose curve; in most records, active means well fitted inhibition curve with a large enough effect (not every such curve was filed as active); inconclusive means small, poorly fitted or top-dose-only effect, or another doubt; inactive means no such curve, though single readings can be large or run the other way. Unless noted, on the % scale 0 is the no-effect control and ±100 the full control effect.

SMILES	IMPase cell inh	ALOX12 inhib	IMPase Li inh	PNC inhibitor	ALDH1A1 block	HPGD block
CSCCC(N)C(=O)NC(CC(C)C)C(=O)NC(Cc1ccccc1)C(=O)O (stereo not drawn)	.	0%	-2%	.	-7%	-10%
Cc1cc(S(=O)(=O)Nc2cc3c(cc2N2CCOCC2)n(C)c(=O)n3C)ccc1F	-6	.	.	.	.	.
CCN1C(=O)C(CC(=O)Nc2ccc(F)cc2)N(CCc2ccc(OC)cc2)C1=S (stereo not drawn)	.	.	22%	.	10µM*	.
CCN(CC)CC(=O)Nc1ccc2c(c1)Nc1ccccc1CC2	2	-7%	-4%[38.3 µM]	?	20µM*	-17%
COc1ccc(OC)c(CC(NC(C)=O)C(=O)NC2CCN(c3cc(C)nc4ncnn34)CC2)c1 (stereo not drawn)	.	.	7%	.	8%	.
CCC(=O)N=c1n(C)c2ccccc2n1CCOc1ccccc1	.	4%	-2%	33	5µM*	-7%
O=C(CCC1N=C2c3ccccc3N=C(SCC(=O)Nc3ccccc3F)N2C1=O)NCc1ccco1 (stereo not drawn)	-1	.	.	.	.	.
N#CC1=C(N)C(C#N)(C#N)C(c2cccnc2)C2COCC=C12 (stereo not drawn)	-2	-3%	-1%[38.3 µM]	13	4%	28µM*
COc1ccc(NC(=O)C2CCC(CNS(=O)(=O)c3ccc(Br)s3)CC2)c(OC)c1 (stereo not drawn)	12	.	.	.	.	.
CN(Cc1ccco1)S(=O)(=O)c1ccc2c(c1)CCN2C(=O)CCC(=O)O	.	-1%	-12%	30	10%	14µM*
N#C/C(=C/c1ccc(N2CCOCC2)o1)C(=O)NC1CCCCC1	.	.	20%	.	6.3µM*	.
CCOC(=O)c1[nH]c2ccccc2c1NC(=O)C(C)(C)C	4	-3%	7%[38.3 µM]	1	?	?
O=C(OCn1ncc(Cl)c(Cl)c1=O)c1ccc(F)cc1	-3	4%	-4%[38.3 µM]	75	1.1µM*	-13%
COC1(C)CCC2OC2(C)CCC2C1CC2(C)C (stereo not drawn)	.	-3%	-8%	.	?	-13%
COc1cccc(C(=O)/C=C/Nc2cc(C)ccc2O)c1	14	-15%	16%[38.3 µM]	12	25µM*	?
CCOC(=O)C(CSCC(=O)c1ccc(Cl)cc1Cl)NC(=O)OC(C)(C)C (stereo not drawn)	3	?	32%[38.3 µM]	-5	7.9µM*	?
COC(=O)CCSc1nc2sc3c(c2c(=O)n1Cc1ccccc1)CCC(C(C)(C)C)C3 (stereo not drawn)	-6	.	.	.	.	.
CCCS(=O)(=O)N1CCN(Cc2ccccc2[N+](=O)[O-])CC1	.	.	1%	.	8.9µM*	.
CCOC(=O)c1ccc(N2Cc3ccccc3C2=NC(=O)c2ccncc2)cc1	.	.	-4%	.	-6%	.
Cc1ccc(C)c(-n2c(C)cc(/C=N/NC(=O)c3c(C)nc4cc(C)ccn34)c2C)c1	5	0%	29%	-28	13µM*	?
O=S(=O)(c1ccccc1)c1cnc(-c2ccccc2)nc1N1CCCCC1	.	.	14%	.	13µM*	.
Cc1ccc(OCC(=O)Nc2c(C(=O)c3ccc(Cl)cc3)oc3ccccc23)cc1C	8	.	.	.	.	.
CCOc1cc(S(=O)(=O)N(Cc2ccccc2)Cc2ccccc2)c(OCC)cc1-n1cnnn1	6	0%	-7%[38.3 µM]	40	?	?
COCC(=O)N1CCC2(CC1)CN(Cc1ccc(C#N)cc1)C2	.	2%	16%	.	4%	-8%
COC(=O)c1c(C(=O)OC)c2n(c1C)CCC2	1	6%	-12%[38.3 µM]	16	7%	-5%
SMILES	IMPase cell inh	ALOX12 inhib	IMPase Li inh	PNC inhibitor	ALDH1A1 block	HPGD block
CCCC(=O)OCCNc1cc(SCCC(=O)OC)c2nonc2c1[N+](=O)[O-]	13	-11%	17%	-12	10µM*	28µM*
CCNc1ncc2nc(-c3cccs3)c(=O)n(CCc3ccccc3)c2n1	.	.	?	.	-1%	.
COc1ccccc1CN1C(=O)CN(C2CCCCCC2)C(=O)C1c1ccc(F)cc1 (stereo not drawn)	-5	-17%	13%[38.3 µM]	?	?	-4%
O=C(NC(=S)Nc1ccc2c(c1)OCO2)c1ccc(Cl)cc1	.	0%	4%	8	14µM*	-15%
COc1ccc(Cn2nnnc2CN2CCOCC2)cc1	13	0%	1%	223	-1%	-18%
N#Cc1c(-c2cccnc2)c2c([nH]c1=S)CCCC2	-5	-19%	.	22	?	.
COC(=O)CCC(=O)NC(=S)Nc1sc(C)c(C)c1C(N)=O	.	1%	?	-124*	?	-30%
Cc1cc(C)cc(NC(=S)/N=C(\N)Nc2nc(C)c3ccccc3n2)c1	-2	-1%	5%	?	-5%	-13%
Cc1nc2nc(-c3ccccc3)cc(=O)n2[nH]1	-3	-4%	18%[38.3 µM]	?	5%	-6%
Cc1noc(C)c1-c1ccc2ncnc(N3CCC(C(=O)O)CC3)c2c1	.	.	-5%	.	?	.
Cc1c(C#N)c(N=CN(C)C)c(C(=O)c2ccc(Br)cc2)n1-c1ccccc1	7	0%	34%[38.3 µM]	?	22µM*	-8%
